Source: PubChem BioAssay
TRPML1 inh – inhibitors of human TRPML1 channel; Q9GZU1; TRPML1-inducible cells, Ca2+ dye fluorescence, FDSS; hits give low values; inhibition of EC80 agonist-evoked calcium signal; activity change, negative = inhibition, % (concentration not given with the values); 390,000 tested, 0.02% active; in the data active = activity change below about -50%; inconclusive = between about -30% and that limit;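 note: stimulus is agonist 54-4 at its EC80 concentration; % is set by controls: 0 for no effect and ±100 for the full control effect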
Target sequence (Q9GZU1 whole entry, looked up): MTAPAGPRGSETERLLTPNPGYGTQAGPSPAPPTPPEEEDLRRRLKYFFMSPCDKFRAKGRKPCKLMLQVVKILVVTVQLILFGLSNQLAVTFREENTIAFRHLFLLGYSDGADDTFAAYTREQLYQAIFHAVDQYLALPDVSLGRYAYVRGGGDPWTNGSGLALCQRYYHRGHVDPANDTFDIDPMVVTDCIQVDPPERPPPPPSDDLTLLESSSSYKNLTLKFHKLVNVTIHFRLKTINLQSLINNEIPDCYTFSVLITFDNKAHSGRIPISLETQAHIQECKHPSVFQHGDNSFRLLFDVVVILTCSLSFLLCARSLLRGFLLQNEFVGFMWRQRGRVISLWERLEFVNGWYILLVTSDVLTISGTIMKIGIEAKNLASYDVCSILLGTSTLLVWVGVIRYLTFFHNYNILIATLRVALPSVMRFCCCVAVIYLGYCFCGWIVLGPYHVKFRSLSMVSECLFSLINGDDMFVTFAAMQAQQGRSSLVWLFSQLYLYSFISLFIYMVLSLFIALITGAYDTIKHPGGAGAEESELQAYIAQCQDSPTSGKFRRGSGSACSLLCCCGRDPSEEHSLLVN
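Tet-induced TRPML1-DL cells loaded with Ca8 no-wash calcium dye were read kinetically on FDSS. Compound addition was followed by EC80 agonist 54-4 (4 uM final); inhibition was read over 110 s.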
TRPV1 agonist – agonists of human vanilloid receptor 1 (TRPV1); Q8NER1; TRPV1-expressing cells, Fluo-8 calcium influx, agonist mode; activation, % at 8.33 µM; 320,000 tested, 0.19% active; AID 540275; in the data active = activation above about 80%; inconclusive = between about 30% and that limit; note: 0% is about no effect
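TRPV1-expressing cells were cultured overnight at 35.5C and loaded with Fluo-8 calcium dye for 40 to 90 min at room temperature. After a 10 s baseline, compound was added and calcium influx was read kinetically for 3 min (ex 480/em 520 nm).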
TRHR enhancer – TRH receptor (human) allosteric enhancement. enhancement, % at 2 µM. P34981. TRHR cells, fluo-8 calcium fluorescence, EC20 TRH enhancement. AID 493056. 360,000 tested, 0.66% active; in the data active = enhancement above about 30%; note: 0% is about no effect
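TRHR-expressing cells loaded with fluo-8 calcium dye were read kinetically (ex 480/em 530) during compound addition, then stimulated with an EC20 of TRH (10 nM final). Enhancement of the Gq-mediated intracellular calcium response was scored.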
TRPV1 potentiator – human TRPV1 potentiation; Q8NER1; TRPV1-expressing cells, Fluo-8 calcium influx, capsaicin EC20 potentiation; potentiation, % at 8.33 µM; 320,000 tested, 0.02% active; AID 540277; in the data active = potentiation above about 80%; inconclusive = between about 30% and that limit; note: 0% is about no effect
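Fluo-8 calcium influx in TRPV1-expressing cells, kinetic read (ex 480/em 520 nm). Compound added and read 3 min for agonist activity, followed by capsaicin at EC20 final and 2 min further read for enhancement.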
TRPML1 ag – activates the human TRPML1 channel | TRPML1-expressing cells, Ca2+ dye fluorescence, FDSS | 410,000 tested, 0.12% active | activation, % (concentration not given with the values) | Q9GZU1 | AID 624414; in the data active = activation above about 50%; inconclusive = mostly about 30% to 49%; note: 0% is about no effect
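Calcium fluorescence on an FDSS kinetic reader gave the read-out. Tet-induced TRPML1-DL cells were plated overnight, dye-loaded (Ca8 with quencher, 45-90 min, room temperature, dark), then read 110 s after compound addition, and again 110 s after 4uM final 54-4 (EC80).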
TRHR agonist – activates the human TRH receptor. TRHR cells, calcium flux fluo-8, FDSS agonist mode. P34981. 360,000 tested, 0.18% active. activation, % at 2 µM. AID 493084; in the data active = activation above about 30%; note: 0% is about no effect
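Fluo-8-loaded TRHR cells; 10 s baseline, compound added, kinetic Ca2+ fluorescence read 1/s, agonist mode.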
Active calls of the source: *; ? = inconclusive; / = not tested or not shown; ! = not active in a repeat. Only some compounds are listed: those with a hit (about 0.99% of all), similar ones and a draw of the others.

SMILES | TRPML1 inh | TRPV1 agonist | TRHR enhancer | TRPV1 potentiator | TRPML1 ag | TRHR agonist
O=C(CCC(=O)N1CCCC(Nc2ccccc2)C1)c1ccc(F)cc1 (stereo not given) | 2 | 86* | -6 | -5 | -1 | 0
O=C1COc2ccc(C(=O)COC(=O)CCSc3ccc(Cl)cc3)cc2N1 | -5 | 4 | 5 | -27 | 3 | 0
CCn1c(/C=C/c2ccc(O)c(O)c2)nc2ccccc2c1=O | 0 | 1 | 34* | 13 | 0 | 8
CCOC(=O)c1cn(Cc2ccccc2)c(C(=O)OC(C)(C)C)c1O | -5 | / | / | / | 60* | /
COc1cccc(CN2Cc3cccc4c3[C@H](C=CC4)CC2=O)c1 | / | / | / | / | 0 | /
CCSc1ncc(Cl)c(C(=O)Nc2ccccc2)n1 | -17 | ? | 36* | -14 | 3 | -1
O=C(O)c1ccccc1-c1ccc(/C=C/c2cc(C(F)(F)F)[nH]c(=O)n2)o1 | 24 | ? | -4 | -22 | ? | 33*
CCCN1CNc2c(c(=O)[nH]c(=S)n2CCc2c(C)cccc2C)C1 | / | / | / | / | -1 | /
Cc1ccc(S(=O)(=O)Nc2ccccc2N2CCCCC2)cc1 | -3 | / | / | / | 76* | /
CCN(CC)c1ccc2cc(-c3nc(-c4cc(OC)c(OC)c(OC)c4)no3)c(=O)oc2c1 | -17 | / | 13 | / | ? | 122*
Cc1nn(-c2ccccc2)c(C)c1/C=N/n1c(-c2ccccc2Br)n[nH]c1=S | -69* | 21 | -3 | -5 | 3 | 0
O=C(N/N=C\c1c(O)ccc2ccccc12)c1ccc(O)cc1 | 34 | ? | -4 | 1 | 0 | 5
COc1ccc(S(=O)(=O)N2CCCCC2C(=O)O)cc1 (stereo not given) | -8 | 0 | -9 | -5 | 0 | -1
CCOc1cc(N(CC)CC)ccc1/C=C(/C#N)c1nc2ccccc2[nH]1 | 13 | ? | 12 | -11 | 25 | 41*
O=S(=O)(c1ccccc1Cl)N1CCN(c2nc(-c3ccccc3)nc3ccccc23)CC1 | / | / | / | / | 0 | /
CCN1CCN(S(=O)(=O)c2ccc(Cl)c(C(=O)Nc3cc(Cl)ccc3N3CCOCC3)c2)CC1 | -20 | 23 | -10 | -12 | 74* | 0
N#CN=c1snc(-c2ccccc2Cl)n1-c1ccc(F)cc1 | / | / | / | / | 6 | /
COc1ccc(NC(=S)N(Cc2ccccn2)Cc2ccccc2Cl)cc1 | 1 | -2 | -3 | 5 | 0 | 0
COc1cc(/C=C/c2cncc(/C=C/c3cc(OC)c(OC)c(OC)c3)c2)cc(OC)c1OC | / | / | / | / | 0 | /
COc1ccc(C(=O)C[n+]2cccc3cccc(O)c32)cc1 | / | / | / | / | 0 | /
CCSc1nnc(-c2sc3nnc(-c4ccccc4)c(-c4ccccc4)c3c2N)o1 | -4 | ? | 6 | 12 | 27 | 64*
O=C(NCc1ccccc1Cl)C1CCCN(c2ncnc3c2nc2n3CCCCC2)C1 (stereo not given) | -4 | 81* | 3 | -9 | 1 | 0
Cc1cc(F)ccc1NC(=O)C(c1ccccc1)N1Cc2ccccc2C1=O (stereo not given) | 9 | / | 7 | / | 1 | 2
O=C(O)c1ccc(CNc2ncnc3nc[nH]c23)cc1 | / | / | / | / | 0 | /
O=C(c1ccc(-c2cccc(C(F)(F)F)c2)o1)N1CCOCC1 | 6 | 86* | 9 | -18 | 2 | -2
SMILES | TRPML1 inh | TRPV1 agonist | TRHR enhancer | TRPV1 potentiator | TRPML1 ag | TRHR agonist
CCOc1ccc(NC(=O)CSc2nc3ccccc3nc2N2CCOCC2)cc1 | -2 | 22 | 34*! | -4 | 1 | 0
OC(CNCCc1ccccc1)COc1ccc(OCC(O)CNCCc2ccccc2)cc1 (stereo not given) | -10 | 11 | 9 | ? | 2 | 4
CC(=O)Nc1ccc(S(=O)(=O)O)c2cc(S(=O)(=O)O)c(N=Nc3ccc(N=Nc4ccc(S(=O)(=O)O)cc4)c4ccc(S(=O)(=O)O)cc34)c(O)c12 | / | / | / | / | -1 | /
Cc1nn(CC(=O)NC2CC2)c(=O)c2cc3cc(F)ccc3n12 | -13 | / | 34* | / | 0 | 0
O=C(Nc1ccc2c3c(cccc13)CC2)c1ccc(Br)o1 | 16 | 85* | 8 | -7 | -1 | -1
CSC1=NSC2=NC(=O)/C(=C/c3coc4ccccc4c3=O)C(=N)N12 | -10 | ? | 14 | 1 | 77* | 78*
O=C(c1cc(COc2ccc(F)cc2Cl)on1)N1CCCCCC1 | 7 | 25 | -3 | -13 | 0 | 0
COc1cccc2nccc(/C=C/c3ccc(N(C)C)cc3)c12 | / | / | / | / | 26 | /
CN(C)c1cc(N2CCOCC2)nc(C#N)n1 | / | / | / | / | 0 | /
CC1(C)CC(=O)c2cc(C(=O)Nc3ccccc3)c(=O)[nH]c2C1 | / | / | / | / | 2 | /
COc1ccccc1C1N=C(Nc2nc3ccccc3o2)NC2=C1C(=O)CC(C)(C)C2 (stereo not given) | / | / | / | / | -1 | /
Cc1cccc(C)c1N1CCN(C(=O)N2CCOCC2)CC1 | -4 | 80* | 2 | -20 | 0 | 1
CCCc1cc(C(=O)OC)c(NC(=O)CCCC(=O)O)s1 | 13 | 1 | 36* | 9 | 0 | 0
O=C(Nc1ccccc1-c1cn2c(CN3CCNCC3)csc2n1)c1cnc2ccccc2n1 | / | / | / | / | 0 | /
Cc1cc2ncc(-c3cccs3)nc2cc1C | -7 | 8 | 31* | -20 | 2 | 0
COc1cccc2sc(N(CCCN(C)C)C(=O)COc3ccc(Cl)cc3)nc12 | 0 | -1 | 0 | ? | 0 | 2
CCOC(=O)c1ccc(N(C(=O)c2ccccc2)c2ccccc2)cc1 | / | / | / | / | 0 | /
COc1cc(/C=C/c2ccnc3ccccc23)ccc1N(C)C | / | / | / | / | 58* | /
Cn1c(=O)nc2n(Cc3ccccc3)c3ccccc3cc-2c1=O | -17 | 7 | 31* | -10 | -1 | 0
S=c1[nH]nc(-c2ccccn2)n1/N=C/c1ccc(Cl)c(Cl)c1 | 9 | 1 | -5 | 26 | 0 | -1
Oc1cc2cc(-c3csc(-c4ccc(F)cc4)n3)cc3c2n1CCC3 | / | / | / | / | -1 | /
Cc1cc(C)c(-c2noc(C(=O)OC(C)(C)C)c2C(=O)OC(C)(C)C)c(C)c1 | -3 | 2 | -3 | 14 | 53* | 0
Cc1ccc(S(=O)(=O)Nc2cc(C(F)(F)F)ccc2N2CCOCC2)cc1C | -11 | 28 | 9 | -16 | 85* | 1
